Experimental data reported in PubChem BioAssay (Tox21).
Values without a mark were called inactive. Records with an inconclusive call do not appear. A call without a number means that no potency is given here. Calls of active or inactive are those of the source. Unless noted, calls follow the shape of the dose curve; as a rule, active = well fitted curve in the direction sought with a large enough effect in the repeat runs; inconclusive = weak or mixed curves; inactive = no such curve, though single readings can be large; an effect the other way counts as inactive or inconclusive.

Assays:
[1] = target: Thyrotropin-releasing hormone receptor (Homo sapiens) (UniProt P34981); assay: qHTS assay to identify small molecule agonists of the thyrotropin-releasing hormone receptor (TRHR) signaling pathway (AID 1346891; calls by dose curve; also: series mostly up to about 58 µM)
In short: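 Agonist-mode intracellular calcium readout: kinetic fluorescence over 3 min at 1 s intervals after compound addition to TRHR-HEK293 cells (18 h seeded, 2 h dye-loaded at 37 C). Fifteen concentrations, triplicates.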

[2] = Human pregnane X receptor (PXR) small molecule agonists, qHTS cell viability counter screen (AID 1346977); also: nearly all actives have a fitted effect of over 50% in size
In short: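 Same-well viability read: CellTiter-Fluor added after 23 hr compound exposure, fluorescence measured 1 hr later. Cells were PXR-Luc HepG2 seeded at 2,000/well in 5% charcoal-stripped FBS medium, rested 5 hr before dosing at 37 C.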

[3] = Caspase-3/7 induction in HepG2 cells by small molecules, qHTS assay (AID 1346978); also: nearly all actives have a fitted effect of over 15% in size
In short: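 Wild-type HepG2 cells (2,000/well) were settled 5 h at 37 C, 5% CO2, then exposed to compounds in DMSO for 17 h. Caspase-3/7 activity was read by luminescence 30 min after adding Caspase-Glo 3/7 reagent at room temperature.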

[4] = Caspase-3/7 induction in CHO-K1 cells by small molecules, qHTS cell viability counter screen (AID 1346979); also: nearly all actives have a fitted effect of over 35% in size
In short: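 Cytotoxicity counter screen: CellTiter-Fluor added to compound-treated wild-type CHO-K1 cells at 16 h (37C, 5% CO2), fluorescence measured 1 h later; same wells as caspase-3/7 measurement.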

[5] = Caspase-3/7 induction in CHO-K1 cells by small molecules, qHTS assay (AID 1346980); also: nearly all actives have a fitted effect of over 15% in size
In short: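 Wild-type cells were seeded at 1,500 per well and settled 5 hr at 37 C, 5% CO2, then exposed to DMSO-dissolved compounds for 17 hr. Caspase-Glo 3/7 reagent was added, and luminescence was read after 30min at room temperature.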

[6] = Caspase-3/7 induction in HepG2 cells by small molecules, qHTS cell viability counter screen (AID 1346981); also: series mostly up to about 92 µM; nearly all actives have a fitted effect of over 30% in size
In short: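 Cell viability is measured as a cytotoxicity counter screen alongside the Caspase-Glo 3/7 readout in identical wells. Wild-type HepG2 cells are treated with test compounds for 16 hr at 37 C before CellTiter-Fluor addition and a 1-hr incubation.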

[7] = target: Cytochrome P450 2D6 (Homo sapiens) (UniProt P10635); assay: Cytochrome P450 Family 2 Subfamily D Member 6 (CYP2D6) small molecule antagonists: luciferase reporter qHTS assay (AID 1671196); also: nearly all actives have a fitted effect of over 50% in size; also: potency is read from the fitted curve at half-maximal effect; as to activity change, negative = inhibition: series mostly up to about 120 µM
In short: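 Enzyme and proluciferin substrate were first combined with test chemical for 10 min at room temperature. Adding NADPH regeneration solution started a 1 h reaction, stopped with luciferin detection reagent and read by luminescence 20 min later.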

[8] = target: Cytochrome P450 2C9 (Homo sapiens) (UniProt P11712); assay: Cytochrome P450 Family 2 Subfamily C Member 9 (CYP2C9) small molecule antagonists: luciferase reporter qHTS assay (AID 1671198); also: nearly all actives have a fitted effect of over 50% in size; also: potency is read from the fitted curve at half-maximal effect; as to activity change, negative = inhibition: series mostly up to about 120 µM
In short: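 CYP2C9 activity was measured with a P450-Glo proluciferin substrate. Enzyme–substrate mix was held with compound for 10 min at room temperature, then NADPH regeneration solution was added for 1 h at 37C. Luciferin product was read as luminescence.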

[9] = target: Cytochrome P450 1A2 (Homo sapiens) (UniProt P05177); assay: Cytochrome P450 Family 1 Subfamily A Member 2 (CYP1A2) small molecule antagonists: luciferase reporter qHTS assay (AID 1671199); also: nearly all actives have a fitted effect of over 50% in size; also: potency is read from the fitted curve at half-maximal effect; as to activity change, negative = inhibition: series mostly up to about 120 µM
In short: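 Compounds were incubated with CYP1A2 and a luminogenic proluciferin substrate for 10 min at room temperature before the reaction was started with NADPH regeneration solution. After 1 h, detection reagent was added and light output, proportional to CYP activity, was recorded.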

[10] = target: Voltage-gated inwardly rectifying potassium channel KCNH2 (Homo sapiens) (UniProt Q12809); assay: Human Ether-a-go-go-Related Gene (hERG) channel small molecule antagonists: fluorescence cell-based qHTS assay (AID 1671200)
In short: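 Thallium flux as potassium surrogate: FluxOR II dye loaded 1 h at room temperature into hERG-expressing U2OS cells, then stimulus buffer added after 10 min. Kinetic 480 nm excitation/540 nm emission read, 2 min.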

[11] = target: Cytochrome P450 3A4 (Homo sapiens) (UniProt P08684); assay: Cytochrome P450 Family 3 Subfamily A Member 4 (CYP3A4) small molecule antagonists: luciferase reporter qHTS assay (AID 1671201)
In short: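 Recombinant human CYP3A4 converts a proluciferin substrate to luciferin over 1 h at room temperature after NADPH regeneration solution is added (compound preincubated 10 min); detection reagent stops reaction, luminescence read 20 min later as relative units.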

[12] = target: Cytochrome P450 2C19 (Homo sapiens) (UniProt P33261); assay: Cytochrome P450 Family 2 Subfamily C Member 19 (CYP2C19) small molecule antagonists: luciferase reporter qHTS assay (AID 1671197); also: nearly all actives have a fitted effect of over 65% in size; also: potency is read from the fitted curve at half-maximal effect; as to activity change, negative = inhibition: series mostly up to about 120 µM
In short: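 P450-Glo CYP2C19 system: enzyme-substrate mix with compound 10 min at room temperature, then NADPH regeneration solution, 1 h at 37C. Proluciferin-to-luciferin conversion detected by luminescence after 20 min with detection reagent; ketoconazole as positive control.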

[13] = target: Nuclear receptor subfamily 1 group I member 2 (Homo sapiens) (UniProt O75469); assay: Human pregnane X receptor (PXR) small molecule agonists, qHTS assay (AID 1346982); also: nearly all actives have a fitted effect of over 35% in size; also: potency is read from the fitted curve at half-maximal effect
In short: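 Cells: HepG2 stably carrying PXR-Luc. Medium held 5% charcoal-stripped FBS. Compounds in DMSO added after 5 hr plating, incubated 24 hr, then luminescence quantified with ONE-Glo.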

[14] = target: Nuclear receptor subfamily 1 group I member 2 (Rattus norvegicus) (UniProt Q9R1A7); assay: Rat pregnane X receptor (rPXR) activation by small molecules, qHTS assay (AID 1346983); settings: rPXR luciferase reporter cells, One-Glo luminescence, 24 h; max activation: active compounds read high; also: nearly all actives have a fitted effect of over 20% in size; also: potency is read from the fitted curve at half-maximal effect
In short: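 Cell-based rPXR luciferase reporter assay, 2,000 cells per well, rested 5hr at 37 C before compound addition in DMSO, then 24 hr at 37 C. One-Glo reagent was added and luminescence read after 30 min at room temperature.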

[15] = target: Nuclear receptor subfamily 1 group I member 2 (Homo sapiens) (UniProt O75469); assay: CYP3A4 induction through human pregnane X receptor (PXR) by small molecules, qHTS assay (AID 1346984); also: nearly all actives have a fitted effect of over 40% in size; also: potency is read from the fitted curve at half-maximal effect
In short: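 Quantitative HTS in DPX-2 cells, i.e. HepG2 transfected with PXR response element and CYP3A4-promoter luciferase. Compounds in DMSO incubated 24hr at 37C; then P450-Glo CYP3A4 substrate, 3uM final, 3hr; One-Glo luminescence.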

[16] = target: Nuclear receptor subfamily 1 group I member 2 (Homo sapiens) (UniProt O75469); assay: Human pregnane X receptor (PXR) activation by small molecules, qHTS assay (AID 1346985); also: nearly all actives have a fitted effect of over 40% in size; also: potency is read from the fitted curve at half-maximal effect
In short: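 DPX-2 cells (HepG2 co-transfected with a PXR response element and a CYP3A4-promoter luciferase construct) were seeded at 2,000 per well, rested 5 hr at 37C, then exposed to DMSO-dissolved compounds for 24 hr. Activation was read as luciferase luminescence.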

Sequence of Cytochrome P450 2D6 (Homo sapiens) (P10635 whole entry, looked up): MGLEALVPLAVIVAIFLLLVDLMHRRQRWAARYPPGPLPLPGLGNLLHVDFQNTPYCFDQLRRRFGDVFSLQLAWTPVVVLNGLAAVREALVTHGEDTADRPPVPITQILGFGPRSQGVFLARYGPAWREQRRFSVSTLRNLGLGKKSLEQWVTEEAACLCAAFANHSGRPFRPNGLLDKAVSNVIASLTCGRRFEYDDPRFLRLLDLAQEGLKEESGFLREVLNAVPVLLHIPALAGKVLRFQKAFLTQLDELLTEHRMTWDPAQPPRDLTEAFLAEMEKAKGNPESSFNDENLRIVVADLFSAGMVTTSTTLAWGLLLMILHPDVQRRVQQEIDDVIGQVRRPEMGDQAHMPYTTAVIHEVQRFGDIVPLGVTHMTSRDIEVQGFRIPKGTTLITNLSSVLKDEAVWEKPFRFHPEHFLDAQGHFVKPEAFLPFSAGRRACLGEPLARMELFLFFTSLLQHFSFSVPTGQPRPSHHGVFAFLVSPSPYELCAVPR
Sequence of Voltage-gated inwardly rectifying potassium channel KCNH2 (Homo sapiens) (Q12809 whole entry, looked up): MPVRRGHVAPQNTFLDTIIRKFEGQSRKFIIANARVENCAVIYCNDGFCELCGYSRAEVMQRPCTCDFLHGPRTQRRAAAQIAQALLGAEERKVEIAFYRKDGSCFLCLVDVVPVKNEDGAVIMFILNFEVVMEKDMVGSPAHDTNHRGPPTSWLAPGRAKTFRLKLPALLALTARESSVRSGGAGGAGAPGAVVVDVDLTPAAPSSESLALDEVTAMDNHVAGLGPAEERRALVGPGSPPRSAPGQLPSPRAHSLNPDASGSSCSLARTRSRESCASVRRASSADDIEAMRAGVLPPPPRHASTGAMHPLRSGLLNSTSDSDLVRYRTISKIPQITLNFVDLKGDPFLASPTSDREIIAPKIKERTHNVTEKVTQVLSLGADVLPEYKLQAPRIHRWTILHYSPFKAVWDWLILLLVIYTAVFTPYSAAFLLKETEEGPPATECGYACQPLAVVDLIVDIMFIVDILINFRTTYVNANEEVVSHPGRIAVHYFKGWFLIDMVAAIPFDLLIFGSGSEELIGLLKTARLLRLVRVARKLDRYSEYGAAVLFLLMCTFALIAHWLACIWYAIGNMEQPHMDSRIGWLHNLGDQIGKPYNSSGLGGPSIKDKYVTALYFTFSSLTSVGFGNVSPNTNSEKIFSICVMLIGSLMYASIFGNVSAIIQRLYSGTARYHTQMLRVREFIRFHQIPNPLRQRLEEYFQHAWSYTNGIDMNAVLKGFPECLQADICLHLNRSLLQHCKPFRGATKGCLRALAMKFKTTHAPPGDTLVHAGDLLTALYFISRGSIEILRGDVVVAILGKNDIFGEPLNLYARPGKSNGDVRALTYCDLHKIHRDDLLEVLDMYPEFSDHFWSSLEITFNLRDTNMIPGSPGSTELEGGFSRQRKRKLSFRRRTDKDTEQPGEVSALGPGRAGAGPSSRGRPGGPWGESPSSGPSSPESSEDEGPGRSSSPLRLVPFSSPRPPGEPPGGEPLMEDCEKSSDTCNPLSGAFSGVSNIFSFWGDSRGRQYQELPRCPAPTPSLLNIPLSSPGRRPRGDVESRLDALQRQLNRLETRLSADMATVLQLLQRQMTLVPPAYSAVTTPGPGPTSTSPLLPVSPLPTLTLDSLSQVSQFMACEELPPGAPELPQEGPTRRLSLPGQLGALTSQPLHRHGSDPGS
Sequence of Nuclear receptor subfamily 1 group I member 2 (Rattus norvegicus) (Q9R1A7 whole entry, looked up): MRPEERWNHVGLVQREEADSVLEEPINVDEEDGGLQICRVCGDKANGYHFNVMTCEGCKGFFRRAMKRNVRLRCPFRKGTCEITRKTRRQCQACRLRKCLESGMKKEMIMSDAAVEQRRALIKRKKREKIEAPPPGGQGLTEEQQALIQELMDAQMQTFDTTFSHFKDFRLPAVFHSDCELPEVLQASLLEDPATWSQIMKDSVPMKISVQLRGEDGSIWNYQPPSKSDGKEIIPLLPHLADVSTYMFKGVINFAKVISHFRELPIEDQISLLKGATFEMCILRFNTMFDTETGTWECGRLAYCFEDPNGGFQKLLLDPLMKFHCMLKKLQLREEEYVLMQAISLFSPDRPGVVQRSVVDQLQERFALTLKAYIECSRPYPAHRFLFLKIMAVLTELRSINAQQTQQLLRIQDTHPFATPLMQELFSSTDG
Sequence of Cytochrome P450 2C9 (Homo sapiens) (P11712 whole entry, looked up): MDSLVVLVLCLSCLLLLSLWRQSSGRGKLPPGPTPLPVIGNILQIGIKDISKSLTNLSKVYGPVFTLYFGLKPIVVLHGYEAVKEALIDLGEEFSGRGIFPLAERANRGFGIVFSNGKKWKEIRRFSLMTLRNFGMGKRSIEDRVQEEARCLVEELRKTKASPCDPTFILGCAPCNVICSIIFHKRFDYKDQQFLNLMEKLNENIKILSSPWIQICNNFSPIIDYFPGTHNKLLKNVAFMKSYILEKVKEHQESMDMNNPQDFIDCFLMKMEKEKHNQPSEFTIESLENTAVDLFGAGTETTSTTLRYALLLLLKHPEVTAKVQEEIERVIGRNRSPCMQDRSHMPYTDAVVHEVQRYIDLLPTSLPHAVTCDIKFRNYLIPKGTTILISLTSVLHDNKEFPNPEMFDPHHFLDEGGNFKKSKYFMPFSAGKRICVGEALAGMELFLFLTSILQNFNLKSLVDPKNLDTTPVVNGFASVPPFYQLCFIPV
Sequence of Cytochrome P450 1A2 (Homo sapiens) (P05177 whole entry, looked up): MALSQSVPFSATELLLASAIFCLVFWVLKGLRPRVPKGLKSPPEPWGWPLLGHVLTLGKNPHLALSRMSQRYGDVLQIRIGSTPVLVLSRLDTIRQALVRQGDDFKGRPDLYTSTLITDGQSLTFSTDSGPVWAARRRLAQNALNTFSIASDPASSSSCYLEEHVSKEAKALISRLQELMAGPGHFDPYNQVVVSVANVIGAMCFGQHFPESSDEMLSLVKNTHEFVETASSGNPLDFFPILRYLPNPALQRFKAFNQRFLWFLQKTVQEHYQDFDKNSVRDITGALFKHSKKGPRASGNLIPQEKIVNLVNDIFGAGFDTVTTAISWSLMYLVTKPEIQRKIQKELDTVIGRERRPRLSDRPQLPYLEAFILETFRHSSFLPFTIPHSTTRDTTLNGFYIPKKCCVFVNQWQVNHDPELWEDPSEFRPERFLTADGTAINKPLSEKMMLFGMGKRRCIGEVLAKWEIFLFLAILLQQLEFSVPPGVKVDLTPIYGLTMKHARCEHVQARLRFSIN
Sequence of Thyrotropin-releasing hormone receptor (Homo sapiens) (P34981 whole entry, looked up): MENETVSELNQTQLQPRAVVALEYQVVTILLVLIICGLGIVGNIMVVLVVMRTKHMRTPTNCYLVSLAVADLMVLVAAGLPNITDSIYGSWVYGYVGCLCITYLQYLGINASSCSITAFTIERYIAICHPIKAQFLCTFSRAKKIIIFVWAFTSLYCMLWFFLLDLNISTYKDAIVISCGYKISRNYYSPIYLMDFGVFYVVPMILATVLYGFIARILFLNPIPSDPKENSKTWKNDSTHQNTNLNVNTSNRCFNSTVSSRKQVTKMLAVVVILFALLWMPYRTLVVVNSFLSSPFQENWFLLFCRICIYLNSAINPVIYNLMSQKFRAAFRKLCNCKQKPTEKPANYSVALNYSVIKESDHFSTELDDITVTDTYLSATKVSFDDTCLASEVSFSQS
Sequence of Cytochrome P450 2C19 (Homo sapiens) (P33261 whole entry, looked up): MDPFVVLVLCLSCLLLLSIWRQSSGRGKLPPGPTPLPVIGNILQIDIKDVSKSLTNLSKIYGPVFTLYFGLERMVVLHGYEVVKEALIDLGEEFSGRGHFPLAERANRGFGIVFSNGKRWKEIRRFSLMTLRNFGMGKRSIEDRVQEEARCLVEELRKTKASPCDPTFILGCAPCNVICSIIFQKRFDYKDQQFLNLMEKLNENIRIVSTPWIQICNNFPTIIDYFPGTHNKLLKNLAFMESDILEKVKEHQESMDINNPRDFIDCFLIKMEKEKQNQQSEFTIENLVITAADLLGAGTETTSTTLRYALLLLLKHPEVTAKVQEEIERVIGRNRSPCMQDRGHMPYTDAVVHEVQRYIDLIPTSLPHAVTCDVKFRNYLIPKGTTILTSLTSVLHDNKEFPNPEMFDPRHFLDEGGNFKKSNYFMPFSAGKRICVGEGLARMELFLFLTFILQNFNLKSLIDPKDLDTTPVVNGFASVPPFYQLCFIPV
Sequence of Nuclear receptor subfamily 1 group I member 2 (Homo sapiens) (O75469 whole entry, looked up): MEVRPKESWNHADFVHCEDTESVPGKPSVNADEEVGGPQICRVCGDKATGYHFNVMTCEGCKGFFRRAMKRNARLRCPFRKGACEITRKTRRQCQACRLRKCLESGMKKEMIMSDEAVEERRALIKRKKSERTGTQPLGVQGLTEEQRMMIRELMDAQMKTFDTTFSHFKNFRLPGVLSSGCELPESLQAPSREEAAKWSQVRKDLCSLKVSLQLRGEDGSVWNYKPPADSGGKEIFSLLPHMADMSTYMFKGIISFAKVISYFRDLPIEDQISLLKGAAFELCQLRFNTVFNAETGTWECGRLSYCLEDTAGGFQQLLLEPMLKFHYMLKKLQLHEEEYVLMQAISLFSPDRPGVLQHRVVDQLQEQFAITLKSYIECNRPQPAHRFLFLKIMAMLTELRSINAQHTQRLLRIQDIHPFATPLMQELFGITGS
Sequence of Cytochrome P450 3A4 (Homo sapiens) (P08684 whole entry, looked up): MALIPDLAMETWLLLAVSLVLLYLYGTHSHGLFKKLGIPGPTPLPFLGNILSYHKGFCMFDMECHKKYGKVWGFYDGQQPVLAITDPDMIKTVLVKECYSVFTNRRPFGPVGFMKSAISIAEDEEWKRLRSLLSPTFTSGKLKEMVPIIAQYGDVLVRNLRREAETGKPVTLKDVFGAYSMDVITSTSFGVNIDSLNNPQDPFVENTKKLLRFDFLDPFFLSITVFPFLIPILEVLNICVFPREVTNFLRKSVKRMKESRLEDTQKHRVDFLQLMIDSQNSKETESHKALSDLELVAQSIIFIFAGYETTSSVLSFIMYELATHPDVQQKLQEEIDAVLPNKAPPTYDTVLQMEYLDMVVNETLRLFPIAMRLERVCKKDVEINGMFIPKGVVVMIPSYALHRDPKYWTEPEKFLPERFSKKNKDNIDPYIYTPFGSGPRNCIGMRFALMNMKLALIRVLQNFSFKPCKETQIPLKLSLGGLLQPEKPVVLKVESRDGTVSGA

c1ccc2cnncc2c1
outcome [1]: inactive
Potency [2]: inactive
outcome [3]: inactive
Potency [4]: inactive
outcome [5]: inactive
outcome [6]: inactive
Potency [7]: inactive
Potency [8]: inactive
Potency [9]: 14.2 µM (active)
Potency [10]: inactive
Potency [11]: inactive

CC(C)CCCC(C)NCCC(C)C (stereo not given)
outcome [1]: inactive
Potency [2]: inactive
outcome [3]: inactive
Potency [4]: inactive
outcome [5]: inactive
outcome [6]: inactive
Potency [7]: 1.23 µM (active)
Potency [12]: inactive
Potency [8]: inactive
Potency [9]: inactive
Potency [10]: inactive
Potency [11]: inactive

CCCC(=O)O[C@]1(C(=O)CCl)[C@@H](C)C[C@H]2[C@@H]3CCC4=CC(=O)C=C[C@]4(C)[C@@]3(F)C(=O)C[C@@]21C
outcome [1]: inactive
Potency [2]: inactive
outcome [3]: inactive
outcome [5]: inactive
outcome [6]: inactive
Potency [13]: 2.11 µM (active)
Potency [14]: 1 µM (active)
Potency [15]: 0.631 µM (active)
Potency [16]: 11.2 µM (active)
Potency [7]: 11 µM (active)
Potency [12]: 7.76 µM (active)

CCCCCCCCCCCCCCC
outcome [1]: inactive
Potency [2]: inactive
outcome [3]: inactive
Potency [4]: inactive
outcome [5]: inactive
outcome [6]: inactive
Potency [7]: inactive
Potency [12]: inactive
Potency [8]: inactive
Potency [10]: inactive
Potency [11]: inactive

CCCCNc1ccccc1
outcome [1]: inactive
Potency [2]: inactive
outcome [3]: inactive
Potency [4]: inactive
outcome [5]: inactive
outcome [6]: inactive
Potency [7]: inactive
Potency [8]: inactive
Potency [9]: inactive
Potency [10]: inactive
Potency [11]: inactive

CC12CCC(CC1=O)C2(C)C (stereo not given)
outcome [1]: inactive
Potency [2]: inactive
outcome [3]: inactive
outcome [5]: inactive
outcome [6]: inactive
Potency [13]: inactive
Potency [7]: inactive
Potency [12]: inactive
Potency [8]: inactive
Potency [9]: inactive
Potency [10]: inactive
Potency [11]: inactive

C1CCCCCCCCCCC1
activation [1]: 1.06% [at 11.8 µM]
activity change, negative = cytotoxicity [2]: 4.48% [at 19 µM]
caspase activation [3]: 0.953% [at 19 µM]
activity change, negative = cytotoxicity [4]: 2.86% [at 19 µM]
caspase-3/7 activation [5]: 0.0072% [at 19 µM]
activation [13]: 7.58% [at 19 µM]
activity change, negative = inhibition [7]: -0.464% [at 23.6 µM]
activity change, negative = inhibition [12]: -20.8% [at 23.6 µM]
activity change, negative = inhibition [10]: -1.65% [at 15.8 µM]
activity change, negative = inhibition [11]: 3.28% [at 23.6 µM]

NS(=O)(=O)c1cc2c(cc1Cl)NC(CSCc1ccccc1)=NS2(=O)=O
outcome [1]: inactive
Potency [2]: inactive
outcome [3]: inactive
outcome [5]: inactive
outcome [6]: inactive
Potency [13]: inactive
max activation [14]: -1.07%
Potency [15]: inactive
Potency [16]: inactive
Potency [7]: 34.7 µM (active)
Potency [8]: 4.9 µM (active)
Potency [9]: inactive
Potency [10]: inactive

O=C1C(CCS(=O)c2ccccc2)C(=O)N(c2ccccc2)N1c1ccccc1 (stereo not given)
outcome [1]: inactive
Potency [2]: inactive
outcome [3]: inactive
Potency [4]: inactive
outcome [5]: inactive
outcome [6]: inactive
max activation [14]: -2.19%
Potency [9]: inactive
Potency [10]: inactive

CC(C)[N+](C)(C)CC(O)COc1cccc2ccccc12 (stereo not given)
outcome [1]: inactive
Potency [2]: inactive
outcome [3]: inactive
outcome [5]: inactive
outcome [6]: inactive
Potency [13]: inactive
max activation [14]: -2.92%
Potency [15]: inactive
Potency [16]: inactive
Potency [7]: 4.36 µM (active)
Potency [12]: inactive
Potency [8]: inactive
Potency [9]: inactive
Potency [10]: inactive
Potency [11]: inactive
